Experimental data: PubChem BioAssay (Tox21)
Records with an inconclusive call do not appear. A call without a number means that no potency is given here. The source holds several records for some structures; these can differ, active in one and inactive in another. The source made the active and inactive calls. Unless noted, calls follow the shape of the dose curve; as a rule, active = well fitted curve in the direction sought with a large enough effect in the repeat runs; inconclusive = weak or mixed curves; inactive = no such curve, though single readings can be large; an effect the other way counts as inactive or inconclusive.

Key:
[1] = qHTS assay for small molecules that induce genotoxicity in human embryonic kidney cells expressing luciferase-tagged ATAD5 (AID 651632); also: nearly all actives have a fitted effect of over 15% in size; also: potency is read from the fitted curve at half-maximal effect
Summary of the method: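 Genotoxicity read-out via ATAD5-luciferase: HEK293T cells, 16 hr compound incubation at 37C, Amplite detection.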

[2] = qHTS assay for small molecule agonists of the p53 signaling pathway - cell viability (AID 651633; calls by dose curve; also: nearly all actives have a fitted effect of over 30% in size; also: potency is read from the fitted curve at half-maximal effect)
Summary of the method: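 Viability counter-read: CellTiter-Glo luminescence (30 min, room temperature) in the same p53RE-bla plates. These plates had been exposed to compounds for 16 h at 37 C.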

[3] = qHTS assay for small molecules that induce genotoxicity in human embryonic kidney cells expressing luciferase-tagged ATAD5 - cell viability (AID 651634; calls by dose curve; also: nearly all actives have a fitted effect of over 25% in size; also: potency is read from the fitted curve at half-maximal effect)
Summary of the method: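 Live-cell protease activity (CellTiter-Fluor, fluorescence) indicates viability. HEK293T cells with luciferase-tagged ATAD5; 15.5 hr compound treatment at 37C.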

[4] = qHTS assay for small molecule disruptors of the mitochondrial membrane potential - cell viability (AID 720634; calls by dose curve; also: nearly all actives have a fitted effect of over 20% in size; also: potency is read from the fitted curve at half-maximal effect)
Summary of the method: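 Human hepatoma HepG2 cells were treated for 1 hr with test chemicals, then given m-MPI dye and CellTiter-Glo. Cell viability reflects luminescence proportional to cellular ATP.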

[5] = qHTS assay for small molecule disruptors of the mitochondrial membrane potential (AID 720635); also: potency is read from the fitted curve at half-maximal effect
Summary of the method: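 Mitochondrial membrane potential tracked with Mito-MPS dye, red aggregates (ex 540/em 590 nm) against green monomers (ex 490/em 535 nm). Compound treatment 1 hr at 37C, dye 30 min in HepG2.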

[6] = qHTS assay to test for compound auto fluorescence at 590 nm (red) in HepG2 cells (AID 720674)
Summary of the method: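 1 hr compound incubation on HepG2 cells, 37 C, 5% CO2; plate read ex 540 nm / em 590 nm; intensities reported as Rose Bengal sodium equivalents.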

[7] = qHTS assay to test for compound auto fluorescence at 535 nm (green) in HepG2 cells (AID 720675)
[8] = qHTS assay to test for compound auto fluorescence at 460 nm (blue) in HEK293 cells (AID 720678); also: potency is read from the fitted curve at half-maximal effect
Summary of the method: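 After cell attachment (4-5 hr, 37C), compounds were pinned onto HEK293 monolayers in 10% dialyzed FBS medium. The blue channel (405/460 nm) was read following overnight culture. Equivalency was calculated against triamterene.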

[9] = qHTS assay to test for compound auto fluorescence at 590 nm (red) in HEK293 cells (AID 720679)
Summary of the method: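 Plates of HEK293 cells (10% dialyzed FBS) are treated with 23 nL compound or DMSO vehicle after a 4-5 hr attachment period, incubated overnight at 37C, and read for red fluorescence at 540/590nm.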
Tags tell the direction and shape of the fitted curve or compound fluorescence and quenching.

SMILES | Potency [1] | Potency [2] | Potency [3] | Potency [4] | Potency [5] | outcome [6] | outcome [7] | Potency [8] | outcome [9] | fluorescence, relative to Rose Bengal [6] | fluorescence, % of fluorescein control [7] | fluorescence, % of triamterene [8] | fluorescence, % of fluorescent control [9]
Cc1ccccc1S | inactive | inactive | inactive | inactive | inactive | inactive | inactive | inactive | inactive | – | – | – | –
CC1=Nc2ccc3ccccc3c2C1(C)C | inactive | inactive | inactive | inactive | 19.3 µM (active) | inactive | inactive | – | inactive | – | – | – | –
C1COC1 | inactive | inactive | inactive | inactive | inactive | inactive | inactive | inactive | inactive | – | – | – | –
C[C@@]12CCC[C@H]1[C@@H]1CC[C@H]3C[C@@H](O)CC[C@]3(C)[C@H]1CC2 | inactive | inactive | inactive | inactive | inactive | inactive | inactive | inactive | inactive | – | – | – | –
Oc1cccc(Nc2ccccc2)c1 | inactive | inactive | inactive | inactive | 25.4 µM (active) | inactive | inactive | inactive | inactive | – | – | – | –
CCCCCCCC/C=C\CCCCCCCCO | inactive | inactive | inactive | inactive | inactive | inactive | – | – | inactive | – | – | – | –
N#CCCN(CCO)CCO | inactive | inactive | inactive | inactive | inactive | inactive | – | inactive | inactive | – | – | – | –
Nc1cccc2c1CN(C1CCC(=O)NC1=O)C2=O (stereo not given) | inactive | inactive | inactive | inactive | inactive | inactive | inactive | – | inactive | – | – | – | –
O=c1cc(-c2ccccc2)oc2cc(O)cc(O)c12 | inactive | inactive | inactive | 30.6 µM (active) | 3.86 µM (active) | inactive | inactive | – | inactive | – | – | – | –
CCCCCCCCCCCCCCN(CCO)CCO | inactive | 48.6 µM (active) | inactive | inactive | – | inactive | inactive | inactive | inactive | – | – | – | –
CN1C(C(=O)Nc2ccccn2)=C(O)c2sccc2S1(=O)=O | inactive | inactive | inactive | inactive | 7.17 µM (active) | – | – | – | – | -0.263% [at 18.6 µM] (inactive) | 0.0319% [at 18.6 µM] (inactive) | 0.367% [at 18.6 µM] (inactive) | 0.192% [at 18.6 µM] (inactive)
N#CCc1ccc(Cl)cc1Cl | inactive | inactive | inactive | inactive | – | inactive | inactive | inactive | inactive | – | – | – | –
C=CC(C)(CCC=C(C)C)OC(=O)CC(C)C (stereo not given) | inactive | inactive | inactive | inactive | inactive | inactive | inactive | inactive | inactive | – | – | – | –
O=C(OCC(O)CO)c1ccccc1Nc1ccnc2cc(Cl)ccc12 (stereo not given) | inactive | inactive | inactive | inactive | – | – | – | – | – | 0.0018% [at 18.6 µM] (inactive) | 0.0219% [at 18.6 µM] (inactive) | 0.52% [at 18.6 µM] (inactive) | -0.0042% [at 18.6 µM] (inactive)
CCc1ccccc1 | inactive | inactive | inactive | inactive | inactive | inactive | inactive | – | inactive | – | – | – | –
CCCCCC#CC(=O)OC | inactive | inactive | inactive | inactive | inactive | inactive | inactive | inactive | inactive | – | – | – | –
Oc1ccc(Cl)c2cccnc12 | inactive | inactive | inactive | inactive | 11.9 µM (active) | inactive | inactive | inactive | inactive | – | – | – | –
COC(=O)CS | inactive | inactive | inactive | inactive | inactive | inactive | inactive | inactive | inactive | – | – | – | –
O=C(O)CCCCCCCCCCCBr | inactive | inactive | inactive | inactive | – | inactive | inactive | inactive | inactive | – | – | – | –
CCC(C)(C)OC | inactive | inactive | inactive | inactive | inactive | inactive | – | inactive | inactive | – | – | – | –
c1ccc2c(c1)CCc1ccccc1N2 | inactive | inactive | inactive | 54.8 µM (active) | 19.4 µM (active) | inactive | – | inactive | inactive | – | – | – | –
CC(=O)Oc1ccc([N+](=O)[O-])cc1CCl | inactive | inactive | 30.6 µM (active) | inactive | 54.5 µM (active) | inactive | inactive | inactive | inactive | – | – | – | –
COC(=O)CCS | inactive | inactive | inactive | inactive | inactive | inactive | inactive | inactive | inactive | – | – | – | –
CCCCCC[C@@H](O)C/C=C\CCCCCCCC(=O)O | inactive | 21.1 µM (active) and inactive | inactive | inactive | inactive | inactive | inactive | inactive | inactive | – | – | – | –
CC1=C(Br)C(=O)C(Br)=C/C1=C(/c1ccccc1S(=O)(=O)O)c1cc(Br)c(O)c(Br)c1C | inactive | inactive | 37 µM (active) | inactive | – | inactive | inactive | inactive | inactive | – | – | – | –

SMILES | Potency [1] | Potency [2] | Potency [3] | Potency [4] | Potency [5] | outcome [6] | outcome [7] | Potency [8] | outcome [9] | fluorescence, relative to Rose Bengal [6] | fluorescence, % of fluorescein control [7] | fluorescence, % of triamterene [8] | fluorescence, % of fluorescent control [9]
CC(CN(C)C)C(C)(O)Cc1ccc(Cl)cc1 (stereo not given) | inactive | inactive | inactive | inactive | inactive | inactive | – | inactive | inactive | – | – | – | –
Cc1ccccc1N=C(N)Nc1ccccc1C | inactive | inactive | inactive | inactive | – | inactive | inactive | inactive | inactive | – | – | – | –
COc1ccccc1N1CCN(CC(O)COc2cccc3ccccc23)CC1 (stereo not given) | inactive | inactive | inactive | inactive | – | inactive | inactive | inactive | inactive | – | – | – | –
Cc1ccc(Cl)c(Nc2ccccc2C(=O)O)c1Cl | inactive | inactive | inactive | inactive | – | inactive | inactive | inactive | inactive | – | – | – | –
CN1C(=O)OC(C)(C)C1=O | inactive | inactive | inactive | – | – | inactive | inactive | – | inactive | – | – | – | –
Nc1ccc(N=Nc2ccccc2)c(N)c1 | 2.12 µM (active) | inactive | 67.1 µM (active) | – | 4.75 µM (active) | inactive | inactive | inactive | inactive | – | – | – | –
CN1CCCC(n2nc(Cc3ccc(Cl)cc3)c3ccccc3c2=O)CC1 (stereo not given) | inactive | inactive | inactive | – | – | inactive | inactive | inactive | inactive | – | – | – | –
C[C@]12CC[C@@H]3c4ccc(O)cc4CC[C@H]3[C@@H]1CC[C@@H]2OC(=O)CCC1CCCC1 | inactive | inactive | inactive | – | 17.2 µM (active) | inactive | inactive | inactive | inactive | – | – | – | –
CCC(C)COC(C)=O (stereo not given) | inactive | inactive | inactive | – | inactive | inactive | inactive | inactive | inactive | – | – | – | –
Cc1cc(C)c(N)cc1C | inactive | inactive | inactive | – | inactive | inactive | inactive | inactive | inactive | – | – | – | –
CC(C)c1nc(CN(C)C(=O)N[C@H](C(=O)N[C@@H](Cc2ccccc2)C[C@H](O)[C@H](Cc2ccccc2)NC(=O)OCc2cncs2)C(C)C)cs1 | inactive | inactive | inactive | inactive | – | inactive | inactive | – | inactive | – | – | – | –
CCC(=O)C1CC(C(C)C)CC=C1C (stereo not given) | inactive | inactive | inactive | – | inactive | inactive | inactive | – | inactive | – | – | – | –
CC1=C(CC=O)C(C)(C)CCC1 | inactive | inactive | inactive | inactive | – | inactive | – | inactive | inactive | – | – | – | –
CCCCN1CCCC1C(=O)Nc1c(C)cc(C)cc1C (stereo not given) | inactive | inactive | inactive | inactive | – | inactive | inactive | inactive | inactive | – | – | – | –
O=C1c2ccccc2C(=O)N1CCc1noc(-c2ccc(CN3CCCCCC3)s2)n1 | inactive | inactive | inactive | – | – | inactive | inactive | – | inactive | – | – | – | –
O=C(O)c1cccc(-c2noc(-c3ccccc3F)n2)c1 | 0.0237 µM (active) | 29.8 µM (active) | inactive | – | inactive | inactive | inactive | – | inactive | – | – | – | –
COc1ccccc1NC(=O)c1cc2ccccc2cc1O | inactive | 54.5 µM (active) | inactive | 7.7 µM (active) | – | inactive | inactive | 39.8 µM [fluorescent] (active) | inactive | – | – | – | –
C=C1CCC2CC1C2(C)C (stereo not given) | inactive | inactive | inactive | – | – | inactive | inactive | inactive | inactive | – | – | – | –
CN(C(=O)CN(CCO)CC(=O)N(C)C(C)(C)Cc1ccccc1)C(C)(C)Cc1ccccc1 | inactive | inactive | inactive | inactive | – | – | – | – | – | -0.825% [at 18.6 µM] (inactive) | – | 0.252% [at 18.6 µM] (inactive) | 0.0938% [at 18.6 µM] (inactive)
Oc1c(I)cc(I)c2cccnc12 | inactive | 10.6 µM (active) | inactive | inactive | – | inactive | – | – | inactive | – | – | – | –
O=C(Nc1cccc2c(=O)cc(-c3nn[nH]n3)oc12)c1ccc(OCCCCc2ccccc2)cc1 | inactive | inactive | inactive | inactive | – | inactive | inactive | inactive | inactive | – | – | – | –
CC(=O)c1ccc([N+](=O)[O-])cc1 | inactive | inactive | inactive | inactive | – | inactive | – | inactive | inactive | – | – | – | –
C=C/C(C)=C/C/C=C(\C)CCC=C(C)C | inactive | inactive | inactive | – | – | inactive | – | – | inactive | – | – | – | –
NNC(=O)CP(=O)(c1ccccc1)c1ccccc1 | inactive | inactive | inactive | inactive | – | inactive | – | inactive | inactive | – | – | – | –
